Inconclusive results are not listed. Activity calls are given as the source filed them. Unless noted, calls come from the whole dose curve; as a rule, active = well fitted curve in the direction sought with a large enough effect; inconclusive = small, poorly fitted or top-dose-only effect, or another doubt; inactive = no such curve, though single readings can be large; an effect the other way counts as inactive or inconclusive.

Drawing on PubChem BioAssay (NCATS), this text covers Potency and outcome for 13 compounds.

The target of assay [1] is 3',5'-cyclic-AMP phosphodiesterase 4B (Homo sapiens) (UniProt Q07343). Description: qHTS Assay for Inhibitors of PDE-IV (AID 607; active = well fitted activation curve with a large enough effect in the main read-out, with a control signal flat, not every such curve was filed as active). A digest of the protocol: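 Cell-based read-out of cAMP via a modified cyclic nucleotide-gated channel and membrane potential dye (535/590 nm) in HEK293 cells expressing PDE4 endogenously. Compounds tested up to 22.9 uM final; 100 uM RO 20-1724 reference.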
(In general: qHTS replaces the single test concentration by a dilution series.)

Assay [2] can be described thus: Stat Signaling Pathway (AID 446; active = well fitted curve in either direction with a large enough effect, not every such curve was filed as active;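 note: ME-180 cervical cancer cells given 40 pM IL-6 alongside compound; SIE-controlled beta-lactamase reporter measured as 460/530 nm FRET emission ratio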). Summed up:
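FRET read-out (405 nm excitation, 460/530 nm emission) of a beta-lactamase reporter under a STAT-inducible element in ME-180 cervical carcinoma cells. Cells with compound receive 40 pM IL-6 for 5 h. Values are normalised to AC90 stimulation and AC90 JAK-inhibitor controls.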

Assay [3] can be described thus: S16 Schwann cell PMP22 intronic element firefly luciferase assay (AID 624032). Note: nearly all actives have a fitted effect of over 30% in size. A digest of the protocol: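 Luciferase reporter of PMP22 intronic-element expression in stably transfected S16 rat Schwann cells, read by ONE-Glo luminescence after 24 h compound exposure at 37 C. Activity scaled between DMSO (0%) and positive-control PTC124; concentration-effect curves quality-classified.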

In assay [4] the test system is 7G8. Description: qHTS profiling for inhibitors of Plasmodium falciparum proliferation (AID 504749). Note: nearly all actives have a fitted effect of over 60% in size. Note: potency is the fitted concentration of half-maximal effect. The settings on record: P. falciparum in erythrocytes, SYBR Green DNA, 72 h; series mostly up to 12.8 µM. A digest of the protocol: (§1)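 In a 72 h erythrocytic culture (37 C, humidified, 5% CO2) at 2.5% hematocrit and 0.3% starting parasitemia, compounds were tested; SYBR Green I in detergent lysis buffer stained parasite DNA overnight.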

Assay [5] deals with C2A. The description is as above. The conditions noted are these: P. falciparum in erythrocytes, SYBR Green DNA, 72 h; series mostly up to 28.7 µM. A digest of the protocol: as §1
Assay [6] relates to CP185. The assay is described as above. The settings on record: P. falciparum in erythrocytes, SYBR Green DNA, 72 h; series mostly up to 28.7 µM. A digest of the protocol: as §1
Assay [7] relates to CP192. Described as above. The settings on record: P. falciparum in erythrocytes, SYBR Green DNA, 72 h; series mostly up to 28.7 µM. A digest of the protocol: as §1
For assay [8], the system named is CP194. Described as above. The settings on record: P. falciparum in erythrocytes, SYBR Green DNA, 72 h; series mostly up to 28.7 µM. A digest of the protocol:
as §1

Assay [9] relates to CP201. The description is as above. The settings on record: P. falciparum in erythrocytes, SYBR Green DNA, 72 h; series mostly up to 28.7 µM. Summed up:
as §1

Assay [10] has as its system CP203. The description is as above. The settings on record: P. falciparum in erythrocytes, SYBR Green DNA, 72 h; series mostly up to 28.7 µM. Summed up: as §1
Assay [11] relates to CP262. The assay is described as above. The conditions noted are these: P. falciparum in erythrocytes, SYBR Green DNA, 72 h; series mostly up to 28.7 µM. Summed up: as §1
Assay [12] has as its system CP266. Described as above. The conditions noted are these: P. falciparum in erythrocytes, SYBR Green DNA, 72 h; series mostly up to 12.8 µM. A digest of the protocol:
as §1

In assay [13] the test system is CP286. The assay is described as above. The conditions noted are these: P. falciparum in erythrocytes, SYBR Green DNA, 72 h; series mostly up to 28.7 µM. A digest of the protocol:
as §1

Assay [14] has as its system CP305. The description is as above. The settings on record: P. falciparum in erythrocytes, SYBR Green DNA, 72 h; series mostly up to 28.7 µM. A digest of the protocol: as §1
In assay [15] the test system is CP315. Described as above. The settings on record: P. falciparum in erythrocytes, SYBR Green DNA, 72 h; series mostly up to 28.7 µM. Summed up: as §1
Assay [16] relates to CP237. Described as above. The settings on record: P. falciparum in erythrocytes, SYBR Green DNA, 72 h; series mostly up to 28.7 µM. Summed up:
as §1

Assay [17] has as its system DIV14. The assay is described as above. The conditions noted are these: P. falciparum in erythrocytes, SYBR Green DNA, 72 h; series mostly up to 28.7 µM. A digest of the protocol:
as §1

For assay [18], the system named is DIV17. The description is as above. The conditions noted are these: P. falciparum in erythrocytes, SYBR Green DNA, 72 h; series mostly up to 28.7 µM. A digest of the protocol: as §1
The subject of assay [19] is Dd2. The description is as above. The conditions noted are these: P. falciparum in erythrocytes, SYBR Green DNA, 72 h; series mostly up to 28.7 µM. Summed up:
as §1

The test system of assay [20] is GB4. The assay is described as above. The conditions noted are these: P. falciparum in erythrocytes, SYBR Green DNA, 72 h; series mostly up to 28.7 µM. Summed up: as §1

Chain of 3',5'-cyclic-AMP phosphodiesterase 4B (Homo sapiens) (Q07343 whole entry, looked up): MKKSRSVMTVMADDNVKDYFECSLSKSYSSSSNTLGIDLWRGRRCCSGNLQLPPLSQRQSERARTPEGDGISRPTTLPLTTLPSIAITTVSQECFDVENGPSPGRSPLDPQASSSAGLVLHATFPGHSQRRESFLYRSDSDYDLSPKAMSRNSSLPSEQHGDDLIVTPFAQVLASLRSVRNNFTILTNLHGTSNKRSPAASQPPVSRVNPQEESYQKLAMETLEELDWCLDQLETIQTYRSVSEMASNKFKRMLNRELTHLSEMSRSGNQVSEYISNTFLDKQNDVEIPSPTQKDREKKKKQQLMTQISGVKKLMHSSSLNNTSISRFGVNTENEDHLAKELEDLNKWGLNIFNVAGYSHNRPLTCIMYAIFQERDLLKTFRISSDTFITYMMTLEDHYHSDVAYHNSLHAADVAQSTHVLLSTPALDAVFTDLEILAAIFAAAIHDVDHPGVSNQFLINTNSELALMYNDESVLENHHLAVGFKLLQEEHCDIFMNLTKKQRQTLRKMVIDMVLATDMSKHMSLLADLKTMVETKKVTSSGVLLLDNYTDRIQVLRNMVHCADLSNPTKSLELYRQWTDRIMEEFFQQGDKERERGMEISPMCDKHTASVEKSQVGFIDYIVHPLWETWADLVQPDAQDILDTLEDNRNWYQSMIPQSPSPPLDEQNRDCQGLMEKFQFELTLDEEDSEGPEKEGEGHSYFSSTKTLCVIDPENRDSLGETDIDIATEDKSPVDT

For `C[C@@H]1O[C@H](O[C@@H]2CC[C@@]3(C=O)[C@H]4CC[C@@]5(C)[C@@H](C6=CC(=O)OC6)CC[C@@]5(O)[C@@H]4CC[C@]3(O)C2)C[C@H](O)[C@@H]1O`, the Potency entry in [1] is “inactive”.

Regarding `COc1ccc(C(=O)OC2C[C@H]3CC[C@@H](C2)N3C)cc1OC` (some centres not stated), the call in [2] was inactive. In addition, the Potency entry in [1] is “inactive”.

For the compound `CC(C)CC(CN)CC(=O)O` (configuration not stated), the Potency entry in [3] was “inactive”.

As to `CN1[C@@H]2CC[C@H]1CC(O)C2` (some centres not stated), the result in assay [2] was inactive.

Regarding `CC([C@H](O)c1ccccc1)N(C)C` (some centres not stated), the Potency entry in assay [3], in assay [5], in [6], in [7], in assay [8] and in assay [9] was “inactive” in each case. Further, the Potency result in assay [10], in assay [11], in assay [12], in assay [13], in assay [14] and in [15] was “inactive” each time. Moreover, in assay [4], the Potency was 11.2 µM (active).

In the case of `O=C1C=C2C=C[C@H]3C[C@@]2(O1)[C@H]1CCCCN31`, the outcome in [2] was inactive. In assay [1], the Potency result was “inactive”.

`C[N+]1=Cc2cc3c(cc2CC1)OCO3`: the Potency entry in assay [1] is “inactive”.

For `ClC1=C(Cl)C2(Cl)C3C4CC(C5OC45)C3C1(Cl)C2(Cl)Cl` (configuration not stated), the Potency entry in assay [3], in assay [5], in [6], in assay [7], in assay [8] and in assay [9] was “inactive” in each case. In addition, the Potency entry in assay [10], in assay [16], in assay [12], in assay [14], in [15] and in assay [17] was “inactive” in each case. For the same compound, the Potency entry in assay [18], in assay [19] and in assay [20] was “inactive” each time.

Consider `COc1cc2c(cc1O)C[C@H]1c3c(cc(O)c(OC)c3-2)CCN1C`, for which the compound was classed as inactive in [2]. In addition, the Potency entry in assay [1] is “inactive”.

For the compound `C[C@@]12CC[C@H](O)C[C@@H]1CC[C@H]1[C@H]2CC[C@@]2(C)[C@@H](C3=CC(=O)OC3)CC[C@]12O`, in assay [2], the compound was classed as inactive.

Consider `COc1cc2c(cc1OC)[C@@]13CCN4CC5=CCOC6CC(=O)N2C1[C@H]6[C@@H]5C[C@@H]43` (some centres not stated), for which the Potency entry in assay [3], in assay [4], in assay [5], in assay [6], in assay [7] and in assay [8] was “inactive” each time. The Potency result in [9], in assay [10], in assay [16], in assay [11], in assay [12] and in [13] was “inactive” each time. The Potency result in assay [14], in assay [15], in [17], in [18], in [19] and in assay [20] was “inactive” each time.

With `O=c1ccc2cc(O[C@H]3O[C@@H](CO)[C@@H](O)[C@@H](O)[C@@H]3O)c(O)cc2o1`, the Potency result in [3], in assay [4], in assay [5], in assay [6], in assay [7] and in [8] was “inactive” each time. Further, the Potency entry in assay [9], in assay [10], in assay [16], in [11], in [12] and in [13] was “inactive” throughout. Moreover, the Potency entry in assay [14], in assay [15], in [17], in [19] and in assay [20] was “inactive” throughout.

Consider `CCC(C)C1O[C@]2(C=CC1C)CC1CC(C/C=C(\C)[C@H](OC3CC(OC)C(O[C@H]4CC(OC)[C@@H](O)C(C)O4)C(C)O3)[C@@H](C)/C=C/C=C3\COC4C(O)C(C)=C[C@H](C(=O)O1)[C@@]34O)O2` (some centres not stated), for which the Potency in assay [4] was 10 µM (active); in [5], 12.6 µM (active); in assay [6], 11.2 µM (active); in assay [7], 19 µM (active); in [8], 12 µM (active); in [9], 16.9 µM (active). Also, the Potency in assay [10] was 13.5 µM (active); in assay [14] it was 12 µM (active); in assay [17] it was 12 µM (active); in assay [18] it was 12 µM (active); in [19], 11.2 µM (active); in assay [20], 13.5 µM (active). Besides, the Potency entry in assay [11] is “inactive”.
